Screening data deposited in PubChem BioAssay by National Center for Advancing Translational Sciences (NCATS).
D2 ag-1 = Beta-Arrestin HTS for Positive Allosteric Modulators of the Human D2 Dopamine Receptor: Agonists. D(2) dopamine receptor (Homo sapiens), P14416. DiscoveRx PathHunter D2 beta-arrestin, luminescence, 90 min; 100% = 57 uM dopamine signal. activation, % (no concentration beside the values). actives 0.084% (n = 360,000). AID 624465, 2012; in the data active means activation above about 40%; inconclusive means between about 15% and that limit
Target sequence (P14416 whole entry, looked up): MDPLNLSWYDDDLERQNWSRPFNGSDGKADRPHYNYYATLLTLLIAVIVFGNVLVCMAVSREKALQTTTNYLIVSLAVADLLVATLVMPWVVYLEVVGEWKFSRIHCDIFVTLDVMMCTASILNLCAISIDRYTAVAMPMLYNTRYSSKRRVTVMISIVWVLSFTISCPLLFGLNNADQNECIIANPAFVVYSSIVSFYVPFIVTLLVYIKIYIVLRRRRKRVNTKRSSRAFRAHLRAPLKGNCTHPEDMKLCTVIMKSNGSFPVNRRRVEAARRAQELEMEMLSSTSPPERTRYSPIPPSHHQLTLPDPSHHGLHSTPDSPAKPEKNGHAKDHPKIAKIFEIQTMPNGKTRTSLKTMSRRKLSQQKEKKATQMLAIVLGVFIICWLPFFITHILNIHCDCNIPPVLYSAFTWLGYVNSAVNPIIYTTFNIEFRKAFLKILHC
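DiscoveRx PathHunter D2 beta-arrestin cells (2,100/well) attached overnight, then compound-stimulated 90 min at 37 C in HBSS/10 mM HEPES/0.1% Tween-20 buffer; beta-galactosidase complementation read by luminescence after 1 h at ambient temperature. Dopamine 57 uM final (EC100) as control.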
D2 ag-2 = HTS Assay for Allosteric Agonists of the Human D2 Dopamine Receptor: Primary Screen for Agonists | actives 0.53% (n = 340,000) | AID 485358, 2010 | HEK293 T-REx D2 cells, calcium flux agonist mode | activation, % at 2 µM;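 active means activation over 3 SD above normal in the single-dose calcium agonist read, cut at about 30% in these data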
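Tetracycline-induced HEK293 T-REx cells with force-coupled D2 receptor, plated overnight at 30 C, loaded with no-wash calcium dye. After a 10 s baseline, compound was pin-added and calcium flux read kinetically for 180 s; calcium rises flagged agonists.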
D2 PAM-1 = Beta-Arrestin HTS for Positive Allosteric Modulators of the Human D2 Dopamine Receptor: Potentiators | D(2) dopamine receptor (Homo sapiens), P14416 | DiscoveRx D2 beta-arrestin cells, luminescence, 90 min; 100% = 57 uM dopamine signal | potentiation, % (concentration not given with the values) | actives 0.23% (n = 360,000) | AID 624464, 2012; in the data active means potentiation above about 50%; inconclusive means mostly about 30% to 49%
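PathHunter beta-arrestin assay in DiscoveRx D2 cells. Compounds were added with an EC20 of dopamine (50 nM final) for 90 min at 37 deg C. Luminescence was read 1 h after detection reagent, with 57 uM dopamine as the EC100 control.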
D2 PAM-2 = HTS Assay for Positive Allosteric Modulators of the Human D2 Dopamine Receptor: Primary Screen for Potentiators; D(2) dopamine receptor (Homo sapiens), P14416; HEK293 T-REx D2, calcium flux, EC20 dopamine potentiation; potentiation, % at 10 µM; actives 0.34% (n = 340,000); AID 485347, 2010;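 active means potentiation over 3 SD above the plate norm, cut at about 30% in these data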
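Primary screen. Calcium kinetics in induced HEK293 T-REx D2 cells: compound pre-addition 180 s, EC20 dopamine, 180 s more.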
D2 antagonist = HTS Assay for Allosteric Antagonists of the Human D2 Dopamine Receptor: Primary Screen for Antagonists; actives 2% (n = 340,000); HEK293 TREx D2 cells, calcium flux, dopamine EC80; inhibition, % at 10 µM; D(2) dopamine receptor (Homo sapiens), P14416; in the data active means inhibition above about 30%; inactive means below that, where a call was filed
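Read-out: kinetic calcium fluorescence (1 cycle/s) in inducible HEK293 T-REx D2 cells after an EC80 dopamine addition that followed 180 s compound preincubation. Loss of the dopamine response indicates antagonism.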
D3 ag = qHTS of D3 Dopamine Receptor Agonist: D3 Dopamine Receptor B-arrestin Agonist Confirmatory Assay. shares compounds with D2 ag-2. DiscoveRx D3 beta-arrestin cells, luminescence, 90 min. Potency, µM (top dose mostly 76.9 µM), actives largely listed as activators. actives 4% (n = 2,300). AID 720506, 2013; further: nearly all actives have a fitted effect of over 70% in size
D2 ag-3 = qHTS of D3 Dopamine Receptor Agonist: D2 Dopamine Receptor B-arrestin Agonist Counterscreen | DiscoveRx PathHunter D2 beta-arrestin, luminescence, 90 min; response scale: percent relative to full dopamine signal | Potency, µM (highest dose often 76.9 µM), most hits filed as activators | AID 720507, 2013 | actives 5.9% (n = 2,300) | shares compounds with D2 ag-2; further: nearly all actives have a fitted effect of over 70% in size
Numbers stand for hits. This is a sample that favours compounds with a hit; in the whole collection about 2.4% have one here. Unless noted, the call rests on the fitted dose curve; in most records, active means well fitted activation curve with a large enough effect; inconclusive means small, poorly fitted or top-dose-only effect; inactive means flat fitted curve, though single readings scatter.

For Cc1ccc(NC(=O)CN2C(=O)NC3(CCCC3)C2=O)c(Cl)c1 the results were D2 ag-1 inactive, D2 ag-2 inactive, D2 PAM-1 inactive, D2 PAM-2 inactive and D2 antagonist inactive.
`Cc1ccc(SCCNC(=S)Nc2ccc(C)cc2C)cc1` gave D2 ag-1 inactive, D2 ag-2 inactive, D2 PAM-1 inactive, D2 PAM-2 inactive, D2 antagonist inactive, D3 ag inactive and D2 ag-3 inactive.
`O=C(CCC1N=C2c3ccccc3N=C(SCc3ccc(F)cc3)N2C1=O)N1CCN(c2ccccc2)CC1` (configuration not stated) gave D2 PAM-2 inactive.
`N#CCSCC(=O)Nc1ccc(Br)cc1` gave D2 ag-1 inactive, D2 ag-2 inactive, D2 PAM-1 inactive, D2 PAM-2 inactive and D2 antagonist inactive.
COc1ccc(C)cc1NC(=O)Nc1ccccc1OCc1cc(=O)n2ccccc2n1 was read as D2 ag-2 inactive and D2 PAM-2 inactive.
Screening COc1cccc(N2CCN(c3ncnc4c3[nH]c3ccccc34)CC2C)c1 (configuration not stated) returned D2 ag-2 inactive, D2 PAM-2 inactive and D2 antagonist inactive.
CC(=O)N1c2ccc(S(=O)(=O)N3CCC(C(=O)Nc4ncccc4C)CC3)cc2CC1C (configuration not stated) was read as D2 ag-1 inactive, D2 ag-2 inactive, D2 PAM-1 inactive, D2 PAM-2 inactive, D2 antagonist inactive, D3 ag inactive and D2 ag-3 inactive.
`Cc1ccc(-c2cc(-c3ccc4c(c3)NC(=O)CO4)nc3c2COc2ccccc2-3)cc1` gave D2 ag-2 inactive and D2 PAM-2 inactive.
`COc1ccc(Nc2nc(N)nc(CN3CCC(C)CC3)n2)cc1` gave D2 ag-1 inactive, D2 ag-2 inactive, D2 PAM-1 inactive, D2 PAM-2 inactive and D2 antagonist inactive.
Cn1nnnc1Sc1ncnc2scc(-c3ccc(F)cc3)c12 was read as D2 ag-1 inactive, D2 PAM-1 inactive, D3 ag inactive and D2 ag-3 inactive.
`Cc1cccc(NC(=O)c2nc[nH]c2C(=O)NCc2ccccc2)c1` gave D2 ag-1 inactive, D2 ag-2 inactive, D2 PAM-1 inactive, D2 PAM-2 inactive, D2 antagonist inactive, D3 ag inactive and D2 ag-3 inactive.
For Cc1ccc(Cl)cc1N1CCN(C(=O)CCCn2c(=O)[nH]c3ccc(Br)cc3c2=O)CC1 the results were D2 ag-2 inactive and D2 PAM-2 inactive.
O=C(N[C@H]1CCC(=O)N(CCSc2ccc(Br)cc2)CC1)OCc1ccccc1 was read as D2 ag-1 inactive, D2 ag-2 inactive, D2 PAM-1 inactive, D2 PAM-2 inactive, D2 antagonist inactive, D3 ag inactive and D2 ag-3 inactive.
For COc1ccc(C2(NC(C)=O)CCN(C(=O)CCC(=O)O)CC2)cc1 the results were D2 ag-1 inactive, D2 ag-2 51, D2 PAM-1 inactive, D2 PAM-2 inactive, D2 antagonist inactive, D3 ag inactive and D2 ag-3 inactive.
For Nc1nc(CN2CCN(c3ccccc3F)CC2)nc(N2CCCc3ccccc32)n1 the results were D2 ag-1 inconclusive, D2 ag-2 81.8, D2 PAM-1 inactive, D2 PAM-2 inactive, D2 antagonist 78.7, D3 ag inconclusive and D2 ag-3 inconclusive.
C/C(=N\NC(=O)c1nnn(-c2nonc2N)c1-c1ccccc1)c1ccco1 was read as D2 ag-1 inactive, D2 ag-2 inactive, D2 PAM-1 inactive, D2 PAM-2 inactive, D2 antagonist inactive, D3 ag inactive and D2 ag-3 inactive.
For CCOC(=O)C1CCN(Cc2cccc(OC)c2)CC1 the results were D2 ag-1 inconclusive, D2 ag-2 76, D2 PAM-1 inactive, D2 PAM-2 inactive, D2 antagonist 44, D3 ag inactive and D2 ag-3 inactive.
COc1cc(Cl)c(C)cc1NC(=O)CSc1cc(=O)n(C)c2cc(Cl)ccc12 was read as D2 ag-2 inactive and D2 PAM-2 inactive.
`O=C(OCCN1C(=O)c2cccc3c(N4CCOCC4)ccc(c23)C1=O)c1ccc(Cl)cc1` gave D2 ag-1 inactive, D2 ag-2 70, D2 PAM-1 inactive, D2 PAM-2 inactive, D2 antagonist inactive, D3 ag inactive and D2 ag-3 inactive.
CCOc1ccc(CC(=NCCc2ccccc2)C2=C(O)CC(C)(C)CC2=O)cc1OCC was read as D2 ag-1 inactive, D2 ag-2 47, D2 PAM-1 inactive, D2 PAM-2 inactive, D2 antagonist inactive, D3 ag inactive and D2 ag-3 inactive.
`Cc1cc(-c2ccc(C)c(S(=O)(=O)Nc3ccccn3)c2)on1` gave D2 ag-2 inactive and D2 PAM-2 inactive.
O=C(NCCCn1ccnc1)C(=O)NCC(c1ccco1)N1CCN(c2ccccc2)CC1 (configuration not stated) was read as D2 ag-1 54, D2 ag-2 63, D2 PAM-1 inactive, D2 PAM-2 inactive, D2 antagonist inactive, D3 ag inactive and D2 ag-3 inconclusive.
O=C(O)c1ccc(NC(=O)C2C3CCC(C3)C2C(=O)O)cc1 (configuration not stated) was read as D2 ag-1 inactive, D2 ag-2 inactive, D2 PAM-1 inactive, D2 PAM-2 inactive and D2 antagonist inactive.
Cc1ccc(/C=N/NC(=O)c2nnn(-c3nonc3N)c2-c2cccs2)cc1 was read as D2 ag-1 inactive, D2 ag-2 inactive, D2 PAM-1 inactive, D2 PAM-2 inactive, D2 antagonist 32, D3 ag inactive and D2 ag-3 inactive.
Screening O=S(=O)(Nc1ccc(-c2ccc(N3CCCC3)nn2)cc1)c1ccc(OC(F)(F)F)cc1 returned D2 ag-2 inactive and D2 PAM-2 inactive.
